Hits are enriched below; roughly 2.2% of the tested compounds scored in any of these assays.
TDP-43 yeast inh: TDP-43 toxicity inhibition in yeast. Potency, µM (doses to about 46.1 µM), without a hit: at the top dose growth rescue (activation), usual class: activators. AID 652104. 410,000 tested, 1.8% active. TDP-43 expressing yeast growth rescue, BacTiter-Glo, 24 h; also: % of control where 0% means no effect; nearly all actives have a fitted effect of over 50% in size
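Galactose-induced TDP-43 yeast, OD600=0.02, compound pinned; 24 hr, 30 deg C; BacTiter-Glo luminescence for growth. Inhibitors of TDP-43 toxicity read as activators.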
aSyn yeast inh: rescues yeast growth from alpha-synuclein toxicity | 370,000 tested, 0.14% active | Potency, µM (highest dose often 46.1 µM), for the others: top-dose growth rescue (activation), usual class: activators | AID 652106 | Yeast expressing alpha-synuclein, growth rescue, BacTiter-Glo, 24 h; also: % of control where 0% means no effect; nearly all actives have a fitted effect of over 65% in size
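Galactose-induced alpha-syn yeast (OD600=0.02, raffinose-pregrown) + pinned cpd, 24 hr, 30 deg C; growth by BacTiter-Glo luminescence. Growth restoration scores as activation.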
FUS suppressor: FUS proteinopathy suppression in yeast; S. cerevisiae FUS-expressing, growth rescue, OD600, 24 h; Potency, µM (top dose mostly 76.6 µM), actives largely listed as activators; 390,000 tested, 0.24% active; AID 1347120;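 also: plate controls were DMSO vehicle for no effect and reference control for full effect; nearly all actives have a fitted effect of over 55% in size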
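Absorbance at 600 nm, taken 24hr after compound addition, measured rescue of FUS-yeast growth at 30C. Induction used 2% galactose with seeding at OD 0.005. Controls: CP55940 from 92uM final, DMSO only.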
Mito fusion act: mitochondrial division inhibition or fusion activation; S. cerevisiae fusion-defective mutant growth rescue, CellTiterGlo 48 h; Potency, µM (highest dose often 46.1 µM), for the others: at the top dose growth rescue (activation), actives largely listed as activators; 320,000 tested, 0.23% active; also: % of control where 0% means no effect; nearly all actives have a fitted effect of over 45% in size
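Read-out: ATP-based luminescence (CellTiterGlo, 10 min ambient) reporting growth of fusion-defective ts yeast after 48 hours at 37C on glycerol/ethanol YPEG medium in the presence of compound.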
Abeta yeast res: compounds reversing amyloid beta toxicity in yeast; Potency, µM (top dose mostly 46.1 µM), usual class: activators; 410,000 tested, 0.063% active; yeast expressing A-beta42, growth rescue, OD600, 48 h; response scale: 0% DMSO, 100% iron-clioquinol control; also: nearly all actives have a fitted effect of over 55% in size
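Yeast growth medium received pinned compounds, then yeast cells expressing toxic A-beta were added; plates incubated at 30 C for 48 hr. Growth read as absorbance at 600 nm, normalized to DMSO and equimolar FeCl3 plus clioquinol controls.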
* marks the source's active call; other numbers are inactive results; [ ] = dose if it differs, or a comment. Calls follow the shape of the dose curve; as a rule, active = well fitted curve in the direction sought with a large enough effect; inconclusive = small, poorly fitted or top-dose-only effect, or another doubt; inactive = no such curve, though single readings can be large; an effect the other way counts as inactive or inconclusive. Potency is read from the fitted curve at half-maximal effect.

`COc1ccc(CNC(=O)c2cnn(-c3ccc(OC)cc3)c2C2CCN(C(=O)OC(C)(C)C)CC2)cc1` gave TDP-43 yeast inh -2.9%, FUS suppressor inconclusive and Abeta yeast res inactive.
Screening Cn1nnc(NC(=S)NC(=O)c2cccc3ccccc23)n1 returned TDP-43 yeast inh 9.0%, aSyn yeast inh -9.2%, FUS suppressor inactive, Mito fusion act -8.8% and Abeta yeast res 11.2µM*.
Screening Cc1ccc(-c2cc(C(=O)N3CCN(c4ccc(O)cc4)CC3)c3ccccc3n2)cc1 returned TDP-43 yeast inh 15.8µM*, aSyn yeast inh 5.9%, FUS suppressor inconclusive and Abeta yeast res inactive.
For O=C1[C@@H]2CSC(c3ccc(F)cc3)N2C(=O)N1c1ccc(Cl)cc1 (stereo partly specified) the results were TDP-43 yeast inh 14.1µM*, FUS suppressor inactive and Abeta yeast res inactive.
c1ccc(-c2noc(-c3cccnc3NCc3ccco3)n2)cc1 was read as TDP-43 yeast inh 13.4%, FUS suppressor inactive and Abeta yeast res inactive.
Screening Cc1cc(-c2csc(N)n2)c(C)n1Cc1ccco1 returned TDP-43 yeast inh -11.4%, aSyn yeast inh -7.1%, FUS suppressor 28.2µM*, Mito fusion act 6.7% and Abeta yeast res inactive.
Screening CCn1cc(C(=O)N2CCN(c3ccc(F)cc3)CC2)c(=O)c2cc(S(=O)(=O)N3CCOCC3)ccc21 returned TDP-43 yeast inh -15.0%, FUS suppressor inactive and Abeta yeast res inactive.
Cc1ccc(CNC(=O)c2ccc3oc(=O)n(Cc4ccccc4)c3c2)cc1 was read as TDP-43 yeast inh 19.6%, FUS suppressor inactive and Abeta yeast res inactive.
CC(=O)Nc1ccc(N=Nc2ccccc2)cc1 was read as TDP-43 yeast inh 10µM*, aSyn yeast inh -11.8%, Mito fusion act 19.1% and Abeta yeast res inactive.
`COc1ccccc1NC(=O)COc1cccnc1[N+](=O)[O-]` gave TDP-43 yeast inh 7.94µM*, aSyn yeast inh 9.3%, FUS suppressor inactive and Abeta yeast res inactive.
O=C(COC(=O)c1ccccc1Br)NCCc1ccc(F)cc1 was read as TDP-43 yeast inh 20µM*, aSyn yeast inh 19.3%, Mito fusion act 3.0% and Abeta yeast res inactive.
Screening O=S(=O)(/C(=C/c1ccc(C(F)(F)F)cc1)c1nc2ccccc2[nH]1)c1ccccc1 returned TDP-43 yeast inh 10µM*, aSyn yeast inh -7.2%, FUS suppressor inactive, Mito fusion act 28.1% and Abeta yeast res inactive.
For c1ccc(-c2csc(Nc3ccccn3)n2)cc1 the results were TDP-43 yeast inh inconclusive, aSyn yeast inh -25.4%, FUS suppressor inactive, Mito fusion act -9.5% and Abeta yeast res inconclusive.
Screening Cc1ccccc1CN1c2ccccc2S(=O)(=O)c2ccccc21 returned TDP-43 yeast inh 2.5%, FUS suppressor inactive and Abeta yeast res inactive.
CS(=O)(=O)Nc1cccc(-c2cc(NC=O)c3ncc(-c4ccc(F)cc4)n3c2)c1 was read as TDP-43 yeast inh 0.0%, aSyn yeast inh 5.1%, FUS suppressor inconclusive and Abeta yeast res inactive.
Screening CCOc1ccccc1NC(=O)Cn1c(=O)n(Cc2ccccc2)c(=O)c2c(C)c(C)sc21 returned TDP-43 yeast inh 7.8%, FUS suppressor inactive and Abeta yeast res inactive.
CCOc1ccc(NCc2cccn2-c2nnc(N3CCC(C(=O)NCCc4ccc(OC)c(OC)c4)CC3)s2)cc1 was read as TDP-43 yeast inh -6.4%, FUS suppressor 25.1µM* and Abeta yeast res inactive.
CCOC(=O)C(=O)N1CCN(c2nc(-c3ccc(Cl)cc3)cs2)CC1 was read as TDP-43 yeast inh inconclusive, aSyn yeast inh -4.1%, FUS suppressor inactive, Mito fusion act 10.2% and Abeta yeast res inactive.
Cc1c(C)c(C)c(/C=C/c2ccnc3ccccc23)c(C)c1C was read as aSyn yeast inh -8.6%.
Cc1ccc(Cl)cc1C1=CC(=O)C[C@H](c2ccc(F)cc2)C1 was read as TDP-43 yeast inh inconclusive, aSyn yeast inh 2.7%, FUS suppressor inactive, Mito fusion act inconclusive and Abeta yeast res inactive.
`COc1ccc(C2Nc3ccccc3C(=O)N2Cc2ccco2)cc1COc1c(C)cc(NC(C)=O)cc1C` (stereo unspecified) gave FUS suppressor 10µM*.
Screening Cc1ccc(C)c(S(=O)(=O)N2C(=S)NC(=O)C2C(C)C)c1 (stereo unspecified) returned TDP-43 yeast inh 35.5µM*, aSyn yeast inh 11.9%, FUS suppressor inactive, Mito fusion act 17.2% and Abeta yeast res inactive.
COc1cc(/C=N/NC(=S)NC2CC3C=CC2C3)cc(OC)c1OC (stereo unspecified) was read as TDP-43 yeast inh 21.7%, aSyn yeast inh -5.9%, FUS suppressor inactive, Mito fusion act 5.2% and Abeta yeast res inconclusive.
CSc1ncc(C(=O)Nc2ccc(C)c(Cl)c2)c(-c2ccccc2)n1 was read as TDP-43 yeast inh inconclusive, FUS suppressor inactive and Abeta yeast res inactive.
Screening CCC12CC3CC(C1)CC(C(=O)O)(C3)C2 returned TDP-43 yeast inh 14.1µM*, aSyn yeast inh -0.3%, FUS suppressor inactive, Mito fusion act -4.1% and Abeta yeast res inactive.
COc1ccc(OC)c(CNC(=O)CSc2c3c(nc4cc(Cl)ccc24)CCCC3)c1 was read as TDP-43 yeast inh 15.1%, FUS suppressor inactive and Abeta yeast res inactive.
For O=C(NC(=S)NCc1ccccc1)c1ccc2c(c1)OCO2 the results were TDP-43 yeast inh 25.1µM*, aSyn yeast inh 1.7%, Mito fusion act inconclusive and Abeta yeast res inactive.
`O=c1cc(C(O)C[N+](=O)[O-])occ1OCc1ccccc1` (stereo unspecified) gave TDP-43 yeast inh -8.1%, aSyn yeast inh -6.5%, FUS suppressor 31.6µM* and Abeta yeast res inactive.
`CC(C)(C)OC(=O)N1CCC(c2c(C(=O)N3CCCCC3)cnn2-c2ccccc2Cl)CC1` gave TDP-43 yeast inh 0.0%, FUS suppressor inactive and Abeta yeast res inactive.
`COCCCNC(=S)N1CCN(c2nc(-c3ccc(F)cc3)cs2)CC1` gave TDP-43 yeast inh 22.4µM*, aSyn yeast inh -2.1%, FUS suppressor inconclusive, Mito fusion act -7.6% and Abeta yeast res inconclusive.
Screening CCCc1cc(N2CCN(c3ccccc3)CC2)n2cnnc2n1 returned TDP-43 yeast inh 20µM*, FUS suppressor inactive and Abeta yeast res inactive.
`CCc1ccc(Oc2c(C(F)(F)F)oc3c(CN4CCCC(C)C4)c(O)ccc3c2=O)cc1` (stereo unspecified) gave TDP-43 yeast inh inconclusive, FUS suppressor inactive and Abeta yeast res inactive.
